Measured values: PubChem BioAssay (Tox21)
Several values for one entry are separate records, joined by “and”; a condition that tells them apart may be missing. Identical values can stand only once. Results filed as inconclusive are left out. Activity calls are given as the source filed them. Calls follow the shape of the dose curve; as a rule, active = well fitted curve in the direction sought with a large enough effect in the repeat runs; inconclusive = weak or mixed curves; inactive = no such curve, though single readings can be large; an effect the other way counts as inactive or inconclusive.

Assays:
[1] = biological target: Cytochrome P450 2D6 (Homo sapiens) (UniProt P10635); assay: Cytochrome P450 Family 2 Subfamily D Member 6 (CYP2D6) small molecule antagonists: luciferase reporter qHTS assay (AID 1671196); also: series mostly up to about 120 µM; nearly all actives have a fitted effect of over 50% in size
How it was run: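 CYP2D6 activity was followed as luminescence from its luciferin product after a 1 h NADPH-driven reaction at room temperature. Enzyme-substrate mix and compound were pre-incubated for 10 min, and the signal was read 20 min after adding detection reagent.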

[2] = biological target: Cytochrome P450 2C19 (Homo sapiens) (UniProt P33261); assay: Cytochrome P450 Family 2 Subfamily C Member 19 (CYP2C19) small molecule antagonists: luciferase reporter qHTS assay (AID 1671197); also: series mostly up to about 120 µM; nearly all actives have a fitted effect of over 65% in size
How it was run: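 Light output is proportional to CYP2C19 activity: proluciferin substrate is converted to luciferin, then detected by a luciferin detection reagent that also stops the 1 h, 37C NADPH-driven reaction. Ketoconazole serves as positive control.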

[3] = biological target: Cytochrome P450 1A2 (Homo sapiens) (UniProt P05177); assay: Cytochrome P450 Family 1 Subfamily A Member 2 (CYP1A2) small molecule antagonists: luciferase reporter qHTS assay (AID 1671199); also: nearly all actives have a fitted effect of over 50% in size; also: potency is read from the fitted curve at half-maximal effect; as to activity change, negative = inhibition: series mostly up to about 120 µM
How it was run: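 Luminescence from luciferin formed by CYP1A2 from a proluciferin substrate, read 20 min after detection reagent. Compound was pre-incubated 10 min with enzyme-substrate, and reaction started with NADPH regeneration solution for 1 h at room temperature; furafylline control.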

[4] = biological target: Voltage-gated inwardly rectifying potassium channel KCNH2 (Homo sapiens) (UniProt Q12809); assay: Human Ether-a-go-go-Related Gene (hERG) channel small molecule antagonists: fluorescence cell-based qHTS assay (AID 1671200);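 also: hERG-expressing U2OS cells given a thallium stimulus after FluxOR II dye loading; series mostly up to about 77 µM; nearly all actives have a fitted effect of over 50% in size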
How it was run: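 U2OS cells expressing the channel were plated at 1000 cells/well, incubated overnight at 37 C, then loaded with FluxOR II thallium-sensitive dye for 1 h at room temperature in the dark, with a further 10 min at room temperature before stimulation.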

[5] = biological target: Cytochrome P450 3A4 (Homo sapiens) (UniProt P08684); assay: Cytochrome P450 Family 3 Subfamily A Member 4 (CYP3A4) small molecule antagonists: luciferase reporter qHTS assay (AID 1671201); also: nearly all actives have a fitted effect of over 50% in size; also: potency is read from the fitted curve at half-maximal effect; as to activity change, negative = inhibition: series mostly up to about 120 µM
How it was run: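 P450-Glo CYP3A4 system with proluciferin substrate; compounds preincubated 10 min RT with enzyme-substrate mix, then NADPH regeneration added for 1 h RT. Detection reagent 20 min, luminescence read as relative luminescence units.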

[6] = biological target: Cytochrome P450 2C9 (Homo sapiens) (UniProt P11712); assay: Cytochrome P450 Family 2 Subfamily C Member 9 (CYP2C9) small molecule antagonists: luciferase reporter qHTS assay (AID 1671198)
How it was run: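 P450-Glo proluciferin substrate with CYP2C9 enzyme; 10 min RT preincubation, then NADPH regeneration 1 h at 37C; luciferin detection reagent 20 min RT, luminescence in relative luminescence units.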
% is scaled to controls: 0 for no effect and ±100 for the full control effect.

Voltage-gated inwardly rectifying potassium channel KCNH2 (Homo sapiens), sequence (Q12809 whole entry, looked up): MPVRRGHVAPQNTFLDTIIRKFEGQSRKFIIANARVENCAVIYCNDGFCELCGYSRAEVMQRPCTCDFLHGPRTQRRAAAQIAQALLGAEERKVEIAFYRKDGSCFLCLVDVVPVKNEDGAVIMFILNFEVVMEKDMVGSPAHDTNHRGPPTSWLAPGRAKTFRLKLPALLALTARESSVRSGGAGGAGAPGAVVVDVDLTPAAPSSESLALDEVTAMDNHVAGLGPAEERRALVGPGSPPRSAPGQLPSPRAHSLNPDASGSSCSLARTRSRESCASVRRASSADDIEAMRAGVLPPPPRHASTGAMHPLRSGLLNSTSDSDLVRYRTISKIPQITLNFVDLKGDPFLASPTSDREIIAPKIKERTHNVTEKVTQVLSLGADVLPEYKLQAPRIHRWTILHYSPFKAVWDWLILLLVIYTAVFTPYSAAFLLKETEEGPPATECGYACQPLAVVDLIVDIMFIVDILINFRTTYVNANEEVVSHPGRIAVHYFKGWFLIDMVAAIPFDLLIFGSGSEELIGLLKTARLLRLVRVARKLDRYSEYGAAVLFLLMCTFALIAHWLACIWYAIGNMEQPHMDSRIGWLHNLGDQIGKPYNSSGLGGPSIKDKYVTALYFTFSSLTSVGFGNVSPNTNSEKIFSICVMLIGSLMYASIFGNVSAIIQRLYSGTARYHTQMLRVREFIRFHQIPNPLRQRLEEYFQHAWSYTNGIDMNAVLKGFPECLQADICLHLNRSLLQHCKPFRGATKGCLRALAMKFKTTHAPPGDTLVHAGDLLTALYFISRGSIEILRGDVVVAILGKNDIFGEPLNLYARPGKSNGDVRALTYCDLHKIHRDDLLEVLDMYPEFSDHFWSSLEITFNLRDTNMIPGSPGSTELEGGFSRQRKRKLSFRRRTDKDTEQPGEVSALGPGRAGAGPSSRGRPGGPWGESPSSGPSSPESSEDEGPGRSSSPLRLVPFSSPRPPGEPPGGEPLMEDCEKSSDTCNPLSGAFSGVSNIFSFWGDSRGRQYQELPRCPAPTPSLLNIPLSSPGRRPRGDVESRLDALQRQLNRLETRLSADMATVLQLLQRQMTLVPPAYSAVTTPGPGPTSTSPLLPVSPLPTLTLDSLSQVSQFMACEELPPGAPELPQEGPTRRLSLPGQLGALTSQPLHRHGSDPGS
Cytochrome P450 2C19 (Homo sapiens), sequence (P33261 whole entry, looked up): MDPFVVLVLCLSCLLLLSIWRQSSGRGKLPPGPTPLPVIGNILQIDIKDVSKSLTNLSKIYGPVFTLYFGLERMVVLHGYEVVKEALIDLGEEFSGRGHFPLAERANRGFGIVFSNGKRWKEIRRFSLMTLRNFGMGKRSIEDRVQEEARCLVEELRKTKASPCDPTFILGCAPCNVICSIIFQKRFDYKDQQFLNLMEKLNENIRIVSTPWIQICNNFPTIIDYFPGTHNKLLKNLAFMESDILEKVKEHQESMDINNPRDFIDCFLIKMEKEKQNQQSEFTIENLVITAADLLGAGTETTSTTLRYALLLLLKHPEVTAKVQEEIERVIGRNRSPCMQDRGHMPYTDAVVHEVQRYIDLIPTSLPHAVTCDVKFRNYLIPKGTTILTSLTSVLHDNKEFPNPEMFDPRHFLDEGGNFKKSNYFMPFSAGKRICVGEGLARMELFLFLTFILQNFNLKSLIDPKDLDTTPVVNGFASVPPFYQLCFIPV
Cytochrome P450 1A2 (Homo sapiens), sequence (P05177 whole entry, looked up): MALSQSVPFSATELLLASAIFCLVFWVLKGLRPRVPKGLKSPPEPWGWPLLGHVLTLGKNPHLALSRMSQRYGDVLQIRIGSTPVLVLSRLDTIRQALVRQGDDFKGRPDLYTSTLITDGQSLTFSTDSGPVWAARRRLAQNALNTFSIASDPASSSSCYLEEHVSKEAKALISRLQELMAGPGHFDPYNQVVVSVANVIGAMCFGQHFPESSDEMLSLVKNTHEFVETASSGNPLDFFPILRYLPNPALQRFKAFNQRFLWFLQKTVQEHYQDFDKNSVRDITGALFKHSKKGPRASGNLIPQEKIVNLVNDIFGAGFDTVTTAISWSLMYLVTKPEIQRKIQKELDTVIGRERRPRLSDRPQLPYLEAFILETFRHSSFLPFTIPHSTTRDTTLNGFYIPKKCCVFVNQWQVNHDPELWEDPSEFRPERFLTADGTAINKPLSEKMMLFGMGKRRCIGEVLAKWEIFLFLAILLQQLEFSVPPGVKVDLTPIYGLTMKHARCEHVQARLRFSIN
Cytochrome P450 3A4 (Homo sapiens), sequence (P08684 whole entry, looked up): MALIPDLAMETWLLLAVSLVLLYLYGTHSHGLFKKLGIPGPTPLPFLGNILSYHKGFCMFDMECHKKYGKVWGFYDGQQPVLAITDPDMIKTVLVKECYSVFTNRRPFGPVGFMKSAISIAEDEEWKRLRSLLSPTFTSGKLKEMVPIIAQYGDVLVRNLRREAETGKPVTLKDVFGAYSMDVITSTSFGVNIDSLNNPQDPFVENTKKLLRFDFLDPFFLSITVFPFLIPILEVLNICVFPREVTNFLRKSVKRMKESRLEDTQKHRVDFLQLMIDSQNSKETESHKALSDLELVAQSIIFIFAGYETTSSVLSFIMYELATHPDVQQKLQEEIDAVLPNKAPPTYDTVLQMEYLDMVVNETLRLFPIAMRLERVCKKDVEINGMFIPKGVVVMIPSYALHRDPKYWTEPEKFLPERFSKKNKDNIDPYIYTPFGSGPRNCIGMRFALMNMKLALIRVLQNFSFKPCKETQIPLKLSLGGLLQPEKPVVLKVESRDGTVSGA
Cytochrome P450 2D6 (Homo sapiens), sequence (P10635 whole entry, looked up): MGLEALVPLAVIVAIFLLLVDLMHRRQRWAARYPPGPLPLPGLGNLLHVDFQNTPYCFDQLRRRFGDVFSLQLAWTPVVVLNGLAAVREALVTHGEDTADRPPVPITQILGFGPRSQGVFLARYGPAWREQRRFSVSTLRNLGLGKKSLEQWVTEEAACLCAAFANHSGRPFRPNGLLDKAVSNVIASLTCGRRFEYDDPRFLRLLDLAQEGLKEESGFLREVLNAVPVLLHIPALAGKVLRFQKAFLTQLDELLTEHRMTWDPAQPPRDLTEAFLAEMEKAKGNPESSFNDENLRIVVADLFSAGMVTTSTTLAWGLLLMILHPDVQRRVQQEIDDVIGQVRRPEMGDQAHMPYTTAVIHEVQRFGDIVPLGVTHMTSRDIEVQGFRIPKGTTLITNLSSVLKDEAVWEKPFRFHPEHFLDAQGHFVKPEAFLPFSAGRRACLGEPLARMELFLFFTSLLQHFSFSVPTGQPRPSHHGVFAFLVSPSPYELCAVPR
Cytochrome P450 2C9 (Homo sapiens), sequence (P11712 whole entry, looked up): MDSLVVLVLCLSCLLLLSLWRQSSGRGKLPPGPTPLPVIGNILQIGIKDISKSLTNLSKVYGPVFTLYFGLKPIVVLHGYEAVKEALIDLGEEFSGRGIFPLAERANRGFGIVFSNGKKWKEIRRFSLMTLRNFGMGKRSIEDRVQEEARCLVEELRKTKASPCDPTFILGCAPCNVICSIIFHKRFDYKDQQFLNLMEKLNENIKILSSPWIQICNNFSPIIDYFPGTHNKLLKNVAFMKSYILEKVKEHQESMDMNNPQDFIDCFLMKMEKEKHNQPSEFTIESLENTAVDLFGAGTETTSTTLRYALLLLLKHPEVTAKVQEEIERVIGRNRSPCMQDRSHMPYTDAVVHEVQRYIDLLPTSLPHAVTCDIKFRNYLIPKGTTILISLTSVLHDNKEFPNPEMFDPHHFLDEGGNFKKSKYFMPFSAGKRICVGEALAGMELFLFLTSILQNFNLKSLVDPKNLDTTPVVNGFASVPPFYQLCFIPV

CO[Si](CCCOCC1CO1)(OC)OC (stereo not drawn)
inactive: Potency [1] | Potency [2] | Potency [3] | Potency [4] | Potency [5]

CCCc1cc(C(N)=S)ccn1
inactive: Potency [1] | Potency [6] | Potency [3] | Potency [4] | Potency [5]

N=C(N)c1ccc(OCCCOc2ccc(C(=N)N)cc2)cc1
inactive: Potency [1] | Potency [2] | Potency [3] | Potency [4] | Potency [5]

C[C@](N)(Cc1ccc(O)cc1)C(=O)O
inactive: activity change, negative = inhibition [1] -0.539% [at 10.5 µM] | activity change, negative = inhibition [2] -21.1% [at 10.5 µM] | activity change, negative = inhibition [3] 0.454% [at 10.5 µM] | activity change, negative = inhibition [4] 1.07% [at 6.97 µM] | activity change, negative = inhibition [5] -20.3% [at 10.5 µM]

O=C(O)COc1nn(Cc2ccccc2)c2ccccc12
inactive: Potency [1] | Potency [2] | Potency [3] | Potency [4] | Potency [5]

CCCCCCOC(=O)CCCCC(=O)OCCCCCC
inactive: Potency [1] | Potency [2] | Potency [3] | Potency [4] | Potency [5]

CC(C)c1cc2c(cc1S(=O)(=O)O)[C@@]1(C)CCC[C@@](C)(C(=O)O)[C@@H]1CC2
inactive: Potency [1] | Potency [2] | Potency [4] | Potency [5]

COc1ccc2c(c1)CCCC2=O
inactive: Potency [1] | Potency [2] | Potency [4] | Potency [5]
active: Potency [3] 13.8 µM

Cc1c(O)cccc1O
inactive: Potency [1] | Potency [4]
active: Potency [5] 32.5 µM

NC(=O)c1ccc(N)cc1
inactive: Potency [1] | Potency [2] | Potency [3] | Potency [5]

Cc1cc(O)cc2c1O[C@](C)(CCC[C@H](C)CCC[C@H](C)CCCC(C)C)CC2
inactive: Potency [1] | Potency [2] | Potency [4] | Potency [5]

O=C1CCCCCCCCCCCN1
active: Potency [3] 70.9 µM | Potency [5] 3.55 µM and 7.96 µM
inactive: Potency [1]
